PubChem BioAssay (NCATS)
Results filed as inconclusive are left out. Active and inactive are the calls of the source. Unless noted, calls come from the whole dose curve; as a rule, active = well fitted curve in either direction with a large enough effect (not every such curve was filed as active); inconclusive = small, poorly fitted or top-dose-only effect, or another doubt; inactive = flat fitted curve, though single readings scatter.

Assays:
[1] = molecular target: Lysosomal acid glucosylceramidase (Homo sapiens) (UniProt P04062); test: Glucocerebrosidase-p2 (AID 348; in the data active = potency below about 10 µM; note: potency is the fitted concentration of half-maximal effect); conditions: purified GBA, blue fluorogenic substrate, 40 min
Chain of Lysosomal acid glucosylceramidase (Homo sapiens) (P04062 whole entry, looked up): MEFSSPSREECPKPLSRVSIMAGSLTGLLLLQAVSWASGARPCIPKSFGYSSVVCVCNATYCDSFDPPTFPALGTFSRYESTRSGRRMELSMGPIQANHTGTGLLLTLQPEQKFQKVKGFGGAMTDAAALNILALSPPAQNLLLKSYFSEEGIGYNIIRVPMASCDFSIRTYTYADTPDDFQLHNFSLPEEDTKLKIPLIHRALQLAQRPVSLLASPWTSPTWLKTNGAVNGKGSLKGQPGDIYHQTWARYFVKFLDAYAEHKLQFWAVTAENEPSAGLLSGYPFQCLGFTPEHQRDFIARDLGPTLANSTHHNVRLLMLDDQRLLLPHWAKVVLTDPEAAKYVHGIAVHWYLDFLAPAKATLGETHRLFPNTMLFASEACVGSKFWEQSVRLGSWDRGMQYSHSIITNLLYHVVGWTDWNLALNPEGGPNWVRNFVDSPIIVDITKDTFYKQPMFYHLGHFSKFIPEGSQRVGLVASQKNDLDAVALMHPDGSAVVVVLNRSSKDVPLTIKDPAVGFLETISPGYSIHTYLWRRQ
Method in brief: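 Normal human glucocerebrosidase (0.2 nM) with blue fluorogenic substrate (80 uM final) in citrate/phosphate pH 5.9 with 10mM sodium taurocholate, 0.01% tween-20; 40 min RT, NaOH/glycine stop; fluorescence Ex 365/Em 440; AC50 from a titration from 0.6 nM upwards.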

[2] = AP1 Signaling Pathway (AID 357); conditions: ME-180 AP-1-bla reporter, EGF-induced, beta-lactamase ratio, 5 h; at 7.69 µM (top of the series) unless noted;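 note: ME-180 reporter cells stimulated with EGF at its EC50 level; % is set by controls: 0 for no effect and ±100 for the full control effect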
Method in brief: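 A ratiometric CCF4 readout (405 nm excitation; 460 and 530 nm emission) quantified AP-1-driven beta-lactamase in ME-180 cells after 5 h with compound and EC50 EGF; AC50 values were derived for activators and inhibitors.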

[3] = molecular target: Cytochrome P450 1A2 (Homo sapiens) (UniProt P05177); test: p450-cyp1a2 (AID 410; calls by dose curve; note: potency is the fitted concentration of half-maximal effect;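 for activity change, negative = inhibition: -100% = full effect of reference inhibitor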); conditions: recombinant CYP1A2, luciferin-ME demethylation, luminescence; series mostly up to 11.4 µM
Chain of Cytochrome P450 1A2 (Homo sapiens) (P05177 whole entry, looked up): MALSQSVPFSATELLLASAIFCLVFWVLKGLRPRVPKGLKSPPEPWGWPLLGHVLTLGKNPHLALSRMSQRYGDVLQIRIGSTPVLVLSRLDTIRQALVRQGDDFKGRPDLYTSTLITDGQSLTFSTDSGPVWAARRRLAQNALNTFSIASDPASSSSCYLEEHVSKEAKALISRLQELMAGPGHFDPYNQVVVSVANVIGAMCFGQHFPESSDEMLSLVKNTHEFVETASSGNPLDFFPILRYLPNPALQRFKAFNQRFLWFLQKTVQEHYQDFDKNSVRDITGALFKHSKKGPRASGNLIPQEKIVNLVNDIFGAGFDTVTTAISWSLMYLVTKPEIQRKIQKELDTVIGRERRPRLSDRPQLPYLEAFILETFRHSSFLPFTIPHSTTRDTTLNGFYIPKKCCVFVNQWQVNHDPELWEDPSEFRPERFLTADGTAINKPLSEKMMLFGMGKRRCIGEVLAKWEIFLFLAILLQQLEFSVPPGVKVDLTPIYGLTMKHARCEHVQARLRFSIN
Method in brief: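 Luminescent demethylation readout: Luciferin-ME (100uM, equal to Km) turned over by 20nM CYP1A2 for 60 min at room temperature after NADPH regeneration addition, following 10 min compound preincubation. Normalization used 57 uM furafylline as full inhibition.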

[4] = NFAT Signaling Pathway (AID 444); conditions: Jurkat NFAT-bla M1, carbachol, beta-lactamase ratio, 5 h; at 7.69 µM (top of the series) unless noted;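 note: carbachol stimulus at about its EC50 of 1 µM final; % is set by controls: 0 for no effect and ±100 for the full control effect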
Method in brief: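 Read-out: CCF4 FRET ratio (460 nm/530 nm) after 1 h RT dye loading, used for %activity and AC50 from titration series. Cells: Jurkat NFAT-β-lactamase/M1 line, treated with compound plus 1 uM carbachol for 5 h, 37 °C.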

[5] = Stat Signaling Pathway (AID 446); conditions: ME-180 (cervical carcinoma) SIE beta-lactamase reporter, IL-6 stimulated, 5 h; at 7.69 µM (top of the series) unless noted;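 note: ME-180 cervical cancer cells given 40 pM IL-6 alongside compound; SIE-controlled beta-lactamase reporter measured as 460/530 nm FRET emission ratio; % is set by controls: 0 for no effect and ±100 for the full control effect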
Method in brief: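 Normalization used AC90 stimulation (300 pM IL-6) and AC90 inhibition (125 nM pan-JAK inhibitor at 40 pM IL-6). The underlying signal is SIE-driven beta-lactamase in ME-180 cells after 5 h IL-6 exposure with compound.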

[6] = molecular target: Glucocorticoid receptor (Homo sapiens) (UniProt P04150); test: GR-GFP Redistribution (AID 450;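 active = compounds whose dose series gives a full or clear partial fitted curve of increased nuclear translocation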; note: potency is the fitted concentration of half-maximal effect); conditions: U2OS GR-GFP nuclear translocation, laser cytometry, 2 h
Chain of Glucocorticoid receptor (Homo sapiens) (P04150 whole entry, looked up, the tested form may be a part): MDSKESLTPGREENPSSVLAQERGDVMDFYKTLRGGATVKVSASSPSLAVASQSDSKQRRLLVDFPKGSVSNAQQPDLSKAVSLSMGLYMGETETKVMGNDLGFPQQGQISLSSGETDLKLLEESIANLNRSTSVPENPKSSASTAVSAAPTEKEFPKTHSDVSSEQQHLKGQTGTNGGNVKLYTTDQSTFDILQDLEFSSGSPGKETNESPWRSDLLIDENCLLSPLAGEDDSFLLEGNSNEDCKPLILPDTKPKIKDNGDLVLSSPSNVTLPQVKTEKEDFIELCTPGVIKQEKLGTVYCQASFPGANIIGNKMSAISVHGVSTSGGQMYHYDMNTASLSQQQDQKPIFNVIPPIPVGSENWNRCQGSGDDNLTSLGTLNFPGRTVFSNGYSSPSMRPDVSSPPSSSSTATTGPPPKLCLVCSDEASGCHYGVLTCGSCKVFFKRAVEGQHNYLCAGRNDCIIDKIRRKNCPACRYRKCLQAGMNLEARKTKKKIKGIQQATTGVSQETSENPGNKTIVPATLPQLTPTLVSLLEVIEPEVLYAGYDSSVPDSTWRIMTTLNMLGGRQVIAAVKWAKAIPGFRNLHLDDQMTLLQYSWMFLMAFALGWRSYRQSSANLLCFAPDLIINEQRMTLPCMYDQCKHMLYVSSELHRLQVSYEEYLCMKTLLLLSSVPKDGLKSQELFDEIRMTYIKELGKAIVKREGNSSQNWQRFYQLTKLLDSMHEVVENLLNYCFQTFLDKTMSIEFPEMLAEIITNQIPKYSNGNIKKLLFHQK

[7] = molecular target: Glucocorticoid receptor (Homo sapiens) (UniProt P04150); test: GR-EFC Redistribution (AID 451; calls by dose curve; note: potency is the fitted concentration of half-maximal effect); conditions: CHO-K1 GR-EFC translocation, beta-gal luminescence, 2 h
Method in brief: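 Translocation of GR-ED fusion to nuclear EA restores b-gal, read by luminescence after 1 h room-temperature detection. Engineered CHO-K1 biosensor cells, 1,000/well, exposed 2 h at 37 C to titrations up to 46 uM final.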

[8] = molecular target: Mitogen-activated protein kinase 10 (Mus musculus) (UniProt Q61831); test: JNK3 AlphaScreen Assay (AID 530); conditions: JNK3 lysate, c-Jun phosphorylation; series mostly up to 11.4 µM;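 note: kinase came from lysate of stimulated human HepG2 cells; signal reports phosphorylation of biotinylated GST-cJun 1-79 at Ser73 with 10 µM ATP; % is set by controls: 0 for no effect and ±100 for the full control effect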
Method in brief: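 qHTS titrations with 15 min compound pre-incubation before adding ATP (10 uM final). Read-out: AlphaScreen of Ser73-phosphorylated biotin-GST-cJun using HepG2 lysate JNK3 activated by IL-1β and TNFα.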

[9] = molecular target: 3',5'-cyclic-AMP phosphodiesterase 4B (Homo sapiens) (UniProt Q07343); test: qHTS Assay for Inhibitors of PDE-IV (AID 607; active = well fitted activation curve with a large enough effect in the main read-out, with a control signal flat, not every such curve was filed as active; note: % of control where 0% means no effect); conditions: HEK293 ACTOne CNG channel cells, membrane potential fluorescence; series mostly up to 22.9 µM
Chain of 3',5'-cyclic-AMP phosphodiesterase 4B (Homo sapiens) (Q07343 whole entry, looked up): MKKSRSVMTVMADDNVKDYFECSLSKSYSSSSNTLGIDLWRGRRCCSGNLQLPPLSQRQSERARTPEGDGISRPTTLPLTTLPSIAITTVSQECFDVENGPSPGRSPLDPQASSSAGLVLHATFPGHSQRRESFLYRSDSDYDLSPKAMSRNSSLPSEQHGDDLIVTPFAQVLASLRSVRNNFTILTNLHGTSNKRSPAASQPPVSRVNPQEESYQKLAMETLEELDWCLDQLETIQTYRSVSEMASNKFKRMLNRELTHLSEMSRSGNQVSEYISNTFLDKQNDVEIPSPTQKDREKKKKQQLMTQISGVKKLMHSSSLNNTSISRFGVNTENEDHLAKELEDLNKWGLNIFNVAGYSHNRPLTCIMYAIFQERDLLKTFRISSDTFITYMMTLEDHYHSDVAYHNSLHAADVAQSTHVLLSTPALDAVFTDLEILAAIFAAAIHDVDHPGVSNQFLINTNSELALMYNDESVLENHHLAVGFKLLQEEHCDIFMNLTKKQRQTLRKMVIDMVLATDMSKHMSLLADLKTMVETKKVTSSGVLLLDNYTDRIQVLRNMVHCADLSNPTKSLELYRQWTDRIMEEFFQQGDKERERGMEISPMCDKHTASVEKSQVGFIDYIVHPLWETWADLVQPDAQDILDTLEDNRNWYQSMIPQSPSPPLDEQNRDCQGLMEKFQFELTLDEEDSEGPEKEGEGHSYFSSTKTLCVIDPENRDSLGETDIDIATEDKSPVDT
Method in brief: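 HEK293 ACTOne cells with CNG channel (1000/well), endogenous PDE4; membrane potential dye, compounds up to 22.9 uM final. Fluorescence Ex 535/Em 590; RO 20-1724 (100 uM final) as reference.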

[10] = molecular target: Cytochrome P450 2C9 (Homo sapiens) (UniProt P11712); test: qHTS Assay for Inhibitors and Substrates of Cytochrome P450 2C9 (AID 883; active = well fitted inhibition curve with a large enough effect; note: nearly all actives have a fitted effect of over 60% in size; note: potency is the fitted concentration of half-maximal effect); conditions: recombinant CYP2C9, luciferin-H luminescence, 60 min; series mostly up to 11.4 µM
Chain of Cytochrome P450 2C9 (Homo sapiens) (P11712 whole entry, looked up): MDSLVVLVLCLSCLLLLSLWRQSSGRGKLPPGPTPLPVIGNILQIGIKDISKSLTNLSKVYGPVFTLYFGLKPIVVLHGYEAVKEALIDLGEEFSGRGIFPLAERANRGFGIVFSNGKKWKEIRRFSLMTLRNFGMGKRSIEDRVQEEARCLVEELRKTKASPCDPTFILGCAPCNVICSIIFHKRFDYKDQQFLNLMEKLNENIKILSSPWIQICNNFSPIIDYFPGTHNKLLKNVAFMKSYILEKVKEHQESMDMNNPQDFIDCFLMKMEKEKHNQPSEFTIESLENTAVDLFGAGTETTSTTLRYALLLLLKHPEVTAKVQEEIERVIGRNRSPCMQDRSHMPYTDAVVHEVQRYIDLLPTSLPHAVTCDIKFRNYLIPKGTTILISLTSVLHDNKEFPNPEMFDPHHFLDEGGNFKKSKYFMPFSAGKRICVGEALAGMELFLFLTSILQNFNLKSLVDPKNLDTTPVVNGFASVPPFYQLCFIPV
Method in brief: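 Turnover of Luciferin-H (100uM, KM) by 10nM human CYP2C9 was measured over 60 min at 37C with NADPH regeneration; inhibitors and some substrates reduce luminescence. Data normalized to sulphaphenazole 57uM.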

[11] = molecular target: Cytochrome P450 2C19 (Homo sapiens) (UniProt P33261); test: qHTS Assay for Inhibitors and Substrates of Cytochrome P450 2C19 (AID 899; active = well fitted inhibition curve with a large enough effect; note: nearly all actives have a fitted effect of over 60% in size; note: potency is the fitted concentration of half-maximal effect); conditions: recombinant CYP2C19, luciferin-H EGE luminescence; series mostly up to 11.4 µM
Chain of Cytochrome P450 2C19 (Homo sapiens) (P33261 whole entry, looked up): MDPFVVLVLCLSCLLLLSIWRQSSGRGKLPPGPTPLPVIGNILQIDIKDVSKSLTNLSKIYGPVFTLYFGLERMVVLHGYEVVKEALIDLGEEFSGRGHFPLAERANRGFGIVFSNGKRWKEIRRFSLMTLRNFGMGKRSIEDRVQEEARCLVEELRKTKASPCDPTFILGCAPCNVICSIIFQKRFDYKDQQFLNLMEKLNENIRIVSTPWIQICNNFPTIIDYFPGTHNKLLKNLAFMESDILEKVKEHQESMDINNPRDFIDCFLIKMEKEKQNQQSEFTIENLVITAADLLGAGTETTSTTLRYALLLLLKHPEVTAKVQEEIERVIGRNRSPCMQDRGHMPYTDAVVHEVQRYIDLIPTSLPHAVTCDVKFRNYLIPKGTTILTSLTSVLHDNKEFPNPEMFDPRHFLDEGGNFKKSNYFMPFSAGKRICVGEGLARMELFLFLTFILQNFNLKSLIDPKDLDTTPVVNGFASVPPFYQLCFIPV
Method in brief: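 Reactions contain 5nM enzyme, 10uM Luciferin-H EGE (KM) and 50mM KPO4; compound preincubates 10 min at 37C, NADPH regeneration starts turnover for 60 min. Luminescence after detection reagent gives activity.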

[12] = molecular target: Cytochrome P450 2D6 (Homo sapiens) (UniProt P10635); test: qHTS Assay for Inhibitors and Substrates of Cytochrome P450 2D6 (AID 891; active = well fitted inhibition curve with a large enough effect;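 note: luciferin methyl ether substrate demethylated by CYP2D6 with NADPH regeneration; % is set by controls: 0 for no effect and ±100 for the full control effect; nearly all actives have a fitted effect of over 60% in size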); conditions: recombinant CYP2D6, luciferin-ME EGE luminescence; series mostly up to 11.4 µM
Chain of Cytochrome P450 2D6 (Homo sapiens) (P10635 whole entry, looked up): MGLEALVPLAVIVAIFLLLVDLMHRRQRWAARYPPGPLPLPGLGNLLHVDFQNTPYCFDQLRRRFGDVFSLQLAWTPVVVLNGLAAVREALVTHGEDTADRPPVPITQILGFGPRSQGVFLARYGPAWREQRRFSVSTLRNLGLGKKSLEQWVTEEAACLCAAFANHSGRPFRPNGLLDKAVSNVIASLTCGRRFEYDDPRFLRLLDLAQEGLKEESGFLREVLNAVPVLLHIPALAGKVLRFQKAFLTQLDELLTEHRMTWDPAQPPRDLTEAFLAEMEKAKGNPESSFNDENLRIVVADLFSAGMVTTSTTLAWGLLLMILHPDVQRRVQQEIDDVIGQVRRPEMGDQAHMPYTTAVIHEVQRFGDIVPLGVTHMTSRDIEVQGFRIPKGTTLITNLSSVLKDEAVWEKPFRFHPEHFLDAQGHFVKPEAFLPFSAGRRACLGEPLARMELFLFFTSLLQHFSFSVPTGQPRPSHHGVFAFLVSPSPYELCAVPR
Method in brief: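 Luminescent read-out of luciferin formed by 5 nM human CYP2D6 demethylating 30 uM Luciferin-ME EGE (Km level) over 60 min at room temperature after NADPH regeneration addition. Data normalized to full inhibition by 1.43 uM quinidine.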

N#C[C@H](c1ccccc1)N1CCCN([C@@H](C#N)c2ccccc2)C1c1ccccc1O (stereo not given in full)
active: Potency [3] 3.98 µM | Potency [10] 3.16 µM | Potency [11] 0.251 µM
inactive: Potency [1] > 11.4 µM | activity change, negative = inhibition [2] 8.03% | activity change, negative = inhibition [4] -26.1% | activity, negative = inhibition [5] 6.35% | Potency [6] > 46 µM | Potency [7] > 9.22 µM | Potency [8] | Potency [9]

Nc1nc(N)nc(CCCCc2nc(N)nc(N)n2)n1
inactive: Potency [1] > 11.4 µM | activity change, negative = inhibition [2] 4.24% | activity change, negative = inhibition [3] 8.1% [at 2.29 µM] | activity change, negative = inhibition [4] 12.4% | activity, negative = inhibition [5] -0.633% | Potency [6] > 46 µM | Potency [7] > 9.22 µM | Potency [8] | Potency [9] | Potency [10] | Potency [12] | Potency [11]

O=C1CNCCCN2CCN(CCCNCC(=O)Nc3ccc(cc3)S(=O)(=O)c3ccc(cc3)NC(=O)CNCCCN3CCN(CCCNCC(=O)Nc4ccc(cc4)S(=O)(=O)c4ccc(cc4)N1)CC3)CC2
inactive: Potency [1] > 11.4 µM | activity change, negative = inhibition [2] -2.18% | Potency [3] | activity change, negative = inhibition [4] 13.1% | activity, negative = inhibition [5] -11% | Potency [6] > 46 µM | Potency [7] > 9.22 µM | Potency [8] | Potency [9] | Potency [10] | Potency [12] | Potency [11]
